Laboratory results published in PubChem BioAssay (NCATS).
Records with an inconclusive call do not appear. Active and inactive are the calls of the source. Calls come from the whole dose curve; as a rule, active = well fitted curve in the direction sought with a large enough effect; inconclusive = small, poorly fitted or top-dose-only effect, or another doubt; inactive = no such curve, though single readings can be large; an effect the other way counts as inactive or inconclusive.

Tests used:
HACAT = test: qHTS assay to identify novel small-molecules to repurpose for Merkel cell carcinoma treatment (AID 1296009); conditions: MCC and control cell lines, CellTiter-Glo viability, 72 h; at 44.8 µM (top of the series) unless noted; note: nearly all actives have a fitted effect of over 60% in size
How it was run: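 72 hr, 37 degree celsius; NPC 8-pt / MIPE 11-pt dose response; compound pinned in DMSO; CellTiter-Glo, 10 min RT, luminescence; normalized to no-cell and DMSO controls.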

C33A = test: Primary qHTS to identify gynecologic anti-cancer compounds using libraries of approved drugs and bioactive compounds (AID 1345084); conditions: Gynecologic cancer cell panel viability, ATPlite luminescence, 48 h; series mostly up to 57.5 µM; note: % is set by controls: 0 for no effect and ±100 for the full control effect; nearly all actives have a fitted effect of over 55% in size
How it was run: (§1)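 Luminescence from the ATPlite ATP-monitoring reagent indicates viable cell number; lower signal means cytotoxicity. Cells received compound 16 h after seeding and were exposed for 48 h across five concentrations.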

CAOV3 = test: as above; conditions: Gynecologic cancer cell panel viability, ATPlite luminescence, 48 h; series mostly up to 57.5 µM
How it was run: as §1

CASKI = test: as above; conditions: Gynecologic cancer cell panel viability, ATPlite luminescence, 48 h; series mostly up to 57.5 µM
How it was run: as §1

Es-2 = test: as above; conditions: Gynecologic cancer cell panel viability, ATPlite luminescence, 48 h; series mostly up to 57.5 µM
How it was run: as §1

HeLa = test: as above; conditions: Gynecologic cancer cell panel viability, ATPlite luminescence, 48 h; series mostly up to 57.5 µM
How it was run: as §1

Hek293T = test: as above; conditions: Gynecologic cancer cell panel viability, ATPlite luminescence, 48 h, control line for the selectivity index; series mostly up to 57.5 µM
How it was run: as §1

JEG-3 = test: as above; conditions: Gynecologic cancer cell panel viability, ATPlite luminescence, 48 h; series mostly up to 57.5 µM
How it was run: as §1

OV90 = test: as above; conditions: Gynecologic cancer cell panel viability, ATPlite luminescence, 48 h; series mostly up to 57.5 µM
How it was run: as §1

PA-1 = test: as above; conditions: Gynecologic cancer cell panel viability, ATPlite luminescence, 48 h; series mostly up to 57.5 µM
How it was run: as §1

SKOV3 = test: as above; conditions: Gynecologic cancer cell panel viability, ATPlite luminescence, 48 h; series mostly up to 57.5 µM
How it was run: as §1

Tov-21-G = test: as above; conditions: Gynecologic cancer cell panel viability, ATPlite luminescence, 48 h; series mostly up to 57.5 µM
How it was run: as §1

Tov112D = test: as above; conditions: Gynecologic cancer cell panel viability, ATPlite luminescence, 48 h; series mostly up to 57.5 µM
How it was run: as §1

CC(CC12CCCN1C(=O)C1CCCN1C2=O)OC(N)=O (configuration not stated)
inactive: outcome (HACAT) | Potency (C33A) | Potency (CAOV3) | outcome (CASKI) | Potency (Es-2) | Potency (HeLa) | Potency (Hek293T) | Potency (JEG-3) | Potency (OV90) | Potency (PA-1) | Potency (SKOV3) | Potency (Tov-21-G) | Potency (Tov112D)

COc1cncc(C#Cc2ccccn2)c1
inactive: outcome (HACAT) | Potency (C33A) | Potency (CAOV3) | outcome (CASKI) | Potency (Es-2) | Potency (HeLa) | Potency (Hek293T) | Potency (JEG-3) | Potency (OV90) | Potency (PA-1) | Potency (SKOV3) | Potency (Tov-21-G) | Potency (Tov112D)

COC(O)(CC(C)C)C1Oc2cc(C)[nH]c(=O)c2O1 (configuration not stated)
inactive: outcome (HACAT) | Potency (C33A) | Potency (CAOV3) | outcome (CASKI) | Potency (Es-2) | Potency (HeLa) | Potency (Hek293T) | Potency (JEG-3) | Potency (OV90) | Potency (PA-1) | Potency (SKOV3) | Potency (Tov-21-G) | Potency (Tov112D)

C/C=C1/C[N+](C)([O-])C2Cc3c([nH]c4ccccc34)C(=O)CC1C2C(=O)OC (configuration not stated)
inactive: outcome (HACAT) | Potency (C33A) | Potency (CAOV3) | outcome (CASKI) | Potency (Es-2) | Potency (HeLa) | Potency (Hek293T) | Potency (JEG-3) | Potency (OV90) | Potency (PA-1) | Potency (SKOV3) | Potency (Tov-21-G) | Potency (Tov112D)

CCC(C)C(C(=O)O)N1Cc2c(OCC=C(C)C)c(C)c(OC)c(C(=O)O)c2C1=O (configuration not stated)
inactive: outcome (HACAT) inactive [at 17.4 µM] | Potency (C33A) | Potency (CAOV3) | outcome (CASKI) | Potency (Es-2) | Potency (HeLa) | Potency (Hek293T) | Potency (JEG-3) | Potency (OV90) | Potency (PA-1) | Potency (SKOV3) | Potency (Tov-21-G) | Potency (Tov112D)

CC(C)=C1CC2[C@](C)(CC[C@@H](OC(=O)C3(C)OC3C)[C@@]2(C)O)CC1=O (some centres not stated)
inactive: outcome (HACAT) | Potency (C33A) | Potency (CAOV3) | outcome (CASKI) | Potency (Es-2) | Potency (HeLa) | Potency (Hek293T) | Potency (JEG-3) | Potency (OV90) | Potency (PA-1) | Potency (SKOV3) | Potency (Tov-21-G) | Potency (Tov112D)

CC(O)C/C=C/C=C/C(=O)OC1C=C2COC(=O)C2(O)C2(C)CCCC(C)(C)C12 (configuration not stated)
inactive: outcome (HACAT) | Potency (C33A) | Potency (CAOV3) | outcome (CASKI) | Potency (Es-2) | Potency (HeLa) | Potency (Hek293T) | Potency (JEG-3) | Potency (OV90) | Potency (PA-1) | Potency (SKOV3) | Potency (Tov-21-G) | Potency (Tov112D)

CC1(C)CC[C@]2(C(=O)O)[C@H](O)C[C@]3(C)C(=CCC4[C@@]5(C)CC[C@H](O[C@@H]6OC[C@@H](O)[C@H](O)[C@H]6O)[C@@](C)(C(=O)O)C5CC[C@]43C)[C@@H]2C1 (some centres not stated)
inactive: outcome (HACAT) inactive [at 17.4 µM] | Potency (C33A) | Potency (CAOV3) | outcome (CASKI) | Potency (Es-2) | Potency (HeLa) | Potency (Hek293T) | Potency (JEG-3) | Potency (OV90) | Potency (PA-1) | Potency (SKOV3) | Potency (Tov-21-G) | Potency (Tov112D)

C[C@@H]1O[C@@H](OC2C(O[C@H]3[C@H](O[C@H]4CC[C@@]5(C)C(CC[C@]6(C)C5CC=C5C7CC(C)(C)CC(O)[C@]7(C)CC[C@]56C)C4(C)C)O[C@H](C(=O)O)[C@@H](O)[C@@H]3O)OC(CO)C(O)C2O)[C@H](O)[C@H](O)[C@H]1O (some centres not stated)
inactive: outcome (HACAT) inactive [at 9.27 µM] | activity change, negative = cytotoxicity (C33A) 9.23% [at 11.6 µM] | activity change, negative = cytotoxicity (CAOV3) 0.0107% [at 11.6 µM] | activity change, negative = cytotoxicity (CASKI) 13.1% [at 11.6 µM] | activity change, negative = cytotoxicity (Es-2) 2.61% [at 11.6 µM] | activity change, negative = cytotoxicity (HeLa) 3.53% [at 11.6 µM] | activity change, negative = cytotoxicity (Hek293T) 5.4% [at 11.6 µM] | activity change, negative = cytotoxicity (JEG-3) 7.17% [at 11.6 µM] | activity change, negative = cytotoxicity (OV90) 7.68% [at 11.6 µM] | activity change, negative = cytotoxicity (PA-1) 0.277% [at 11.6 µM] | activity change, negative = cytotoxicity (SKOV3) 6.34% [at 11.6 µM] | activity change, negative = cytotoxicity (Tov-21-G) 5% [at 11.6 µM] | activity change, negative = cytotoxicity (Tov112D) 11.6% [at 11.6 µM]

C/C=C1/[C@H](O[C@@H]2O[C@H](CO)[C@@H](O)[C@H](O)[C@H]2O)OC=C2C(=O)O[C@@H]3C[C@@H](C(C)CO)[C@H](COC(=O)C[C@H]21)[C@H]3C (some centres not stated)
inactive: outcome (HACAT) inactive [at 17.4 µM] | Potency (C33A) | Potency (CAOV3) | outcome (CASKI) | Potency (Es-2) | Potency (HeLa) | Potency (Hek293T) | Potency (JEG-3) | Potency (OV90) | Potency (PA-1) | Potency (SKOV3) | Potency (Tov-21-G) | Potency (Tov112D)

CC1(C)Oc2ncnc(N)c2N=C1c1ccc(C2CCC(CC(=O)O)CC2)cc1 (configuration not stated)
inactive: outcome (HACAT) | Potency (C33A) | Potency (CAOV3) | outcome (CASKI) | Potency (Es-2) | Potency (HeLa) | Potency (Hek293T) | Potency (JEG-3) | Potency (OV90) | Potency (PA-1) | Potency (SKOV3) | Potency (Tov-21-G) | Potency (Tov112D)

COC(=O)Cn1nc(-c2cccc(OC)c2)c2ccccc21
inactive: outcome (HACAT) | Potency (C33A) | Potency (CAOV3) | outcome (CASKI) | Potency (Es-2) | Potency (HeLa) | Potency (Hek293T) | Potency (JEG-3) | Potency (OV90) | Potency (PA-1) | Potency (SKOV3) | Potency (Tov-21-G) | Potency (Tov112D)

COc1ccc(C(=O)OC2C3C=COC(OC4OC(CO)C(O)C(O)C4O)C3C3(CO)OC23)cc1OC (configuration not stated)
inactive: outcome (HACAT) inactive [at 17.4 µM] | Potency (C33A) | Potency (CAOV3) | outcome (CASKI) | Potency (Es-2) | Potency (HeLa) | Potency (Hek293T) | Potency (JEG-3) | Potency (OV90) | Potency (PA-1) | Potency (SKOV3) | Potency (Tov-21-G) | Potency (Tov112D)

O=C(/C=C/c1ccccc1)O[C@@H]1[C@@H](CO)O[C@@](CO)(O[C@H]2O[C@H](CO)[C@@H](O)[C@H](O)[C@H]2O)[C@H]1O
inactive: outcome (HACAT) inactive [at 17.4 µM] | Potency (C33A) | Potency (CAOV3) | outcome (CASKI) | Potency (Es-2) | Potency (HeLa) | Potency (Hek293T) | Potency (JEG-3) | Potency (OV90) | Potency (PA-1) | Potency (SKOV3) | Potency (Tov-21-G) | Potency (Tov112D)
